{"source": "the supplement of paper PMC6992640"}
{"system": "UCD52 (cells of a triple-negative basal-like breast cancer xenograft)", "experiment": "cell viability of combination (% of vehicle); higher = less cytotoxic", "details": "1 µM; 72 h; partner dose: 10 nM", "description": "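PDX cells were treated for 72 h with each drug at 1 µM plus afatinib (10 nM; 1 µM for WHIM30). Luciferase viability is expressed as percent of vehicle.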"}
{"molecule": "CCOc1cc2ncc(C#N)c(Nc3ccc(F)c(Cl)c3)c2cc1NC(=O)C=CCN(C)C", "note": "[Pelitinib (EKB-569)] + CN(C)C/C=C/C(=O)Nc1cc2c(Nc3ccc(F)c(Cl)c3)ncnc2cc1O[C@H]1CCOC1 [Afatinib]", "cell viability of combination": 28.6}
{"molecule": "CS(=O)(=O)O.Cc1c(O)cccc1C(=O)NC(CSc1ccccc1)C(O)CN1CC2CCCCC2CC1C(=O)NC(C)(C)C", "note": "(stereo unspecified) [Nelfinavir Mesylate] + CN(C)C/C=C/C(=O)Nc1cc2c(Nc3ccc(F)c(Cl)c3)ncnc2cc1O[C@H]1CCOC1 [Afatinib]", "cell viability of combination": 47.9}
{"molecule": "CC(Oc1cc(-c2cnn(C3CCNCC3)c2)cnc1N)c1c(Cl)ccc(F)c1Cl", "note": "[(R)-Crizotinib] + CN(C)C/C=C/C(=O)Nc1cc2c(Nc3ccc(F)c(Cl)c3)ncnc2cc1O[C@H]1CCOC1 [Afatinib]", "cell viability of combination": 48.3}
{"molecule": "CCc1oc2ccccc2c1C(=O)c1cc(Br)c(O)c(Br)c1", "note": "[Benzbromarone] + CN(C)C/C=C/C(=O)Nc1cc2c(Nc3ccc(F)c(Cl)c3)ncnc2cc1O[C@H]1CCOC1 [Afatinib]", "cell viability of combination": 77.2}
{"molecule": "CN(C)c1ccc(O)c2c1CC1CC3C(N(C)C)C(=O)C(C(N)=O)=C(O)C3(O)C(=O)C1=C2O.Cl", "note": "(stereo unspecified) [Minocycline HCl] + CN(C)C/C=C/C(=O)Nc1cc2c(Nc3ccc(F)c(Cl)c3)ncnc2cc1O[C@H]1CCOC1 [Afatinib]", "cell viability of combination": 75.9}
{"molecule": "Cc1cc(Nc2ncc(Cl)c(Nc3ccccc3S(=O)(=O)C(C)C)n2)c(OC(C)C)cc1C1CCNCC1", "note": "+ CN(C)C/C=C/C(=O)Nc1cc2c(Nc3ccc(F)c(Cl)c3)ncnc2cc1O[C@H]1CCOC1 [Afatinib]", "cell viability of combination": 28.7}
